Bioassay records (PubChem BioAssay)
HCMV antiviral: blocks human cytomegalovirus replication | hit rate 4.5% among 410,000 | HFF cells, HCMV-luciferase reporter, 72 h; hits give low values | activity change, negative = inhibition, % at 57.5 µM | AID 1259415; in the data active = activity change below about -60%; inconclusive = no clear call, values can overlap the other calls; inactive = above about -39%
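Steps: HFFs plated, 16 h 37C; compounds added; HCMV-luciferase added to MOI 1 PFU/cell; 72 h 37C; OneGlo reagent, 5 min room temperature; luminescence read, normalized to controls.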
Pf growth 96h: P. falciparum growth inhibition at 96 hour, primary screen for plastid delayed-death inhibitors; AID 504834; Potency, µM (top dose mostly 28.7 µM), actives largely listed as inhibitors; P. falciparum luciferase reporter growth, 96 h; hit rate 6.9% among 320,000
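Cell-based qHTS: luciferase-tagged P. falciparum in erythrocytes (2% hematocrit, 0.05% parasitemia final) incubated with compounds for 96 hours, 37 C, 5% CO2; luciferase detection reagent then added and luminescence measured.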
Cycloheximide cs: affects cycloheximide protein synthesis inhibition readout, counter-screen; cell reporter, cycloheximide protein synthesis inhibition counterscreen; hit rate 12% among 300,000; max response, %; AID 2314; in the data active = max response mostly above about 13%, no sharp cut-off; inactive = mostly below about 14%; note: read at 38.3 µM for the half of the compounds with a filed dose
Shiga inhibitor: blocks Shiga toxin action in Vero cells. Vero cells, Shiga toxin protein synthesis inhibition reporter. inhibition, % at 38.7 µM. hit rate 9.2% among 290,000; in the data active = inhibition mostly above about 28%, no sharp cut-off; inactive = mostly below about 43%
Pf growth 48h: inhibits P. falciparum growth in the first generation, 48 h; AID 504832; hit rate 5.9% among 310,000; Potency, µM (doses to about 28.7 µM), most hits filed as inhibitors; P. falciparum luciferase growth in erythrocytes, 48 h
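Erythrocytes infected with P. falciparum carrying an integrated firefly luciferase reporter (2% hematocrit, 0.1% parasitemia final) were exposed to compounds in RPMI 1640 with 0.5% Albumax at 37 C, 5% CO2. Growth inhibition was scored as reduced luminescence.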
Numbers stand for hits; i = inactive; ? = inconclusive; nt = no result shown. A selection: hits, their analogues and other compounds. The true share with any hit is near 20%. Unless noted, calls come from the whole dose curve; as a rule, active = well fitted inhibition curve with a large enough effect; inconclusive = small, poorly fitted or top-dose-only effect, or another doubt; inactive = no such curve, though single readings can be large or run the other way.

SMILES	HCMV antiviral	Pf growth 96h	Cycloheximide cs	Shiga inhibitor	Pf growth 48h
CCCCN(C)C(=O)Cn1c(C2CC(=O)N(c3ccc(C)cc3)C2)nc2ccccc21 (configuration not stated)	i	nt	nt	nt	nt
Cc1ccc(SCc2nc3ccccc3[nH]2)cc1	i	i	45	130	i
COc1ccc(N2C(=O)c3ccccc3NC2c2cccnc2)cc1 (configuration not stated)	i	i	i	i	i
COc1ccc(-c2nc3c4ccccc4n(CC(=O)Nc4ccc(C(C)C)cc4)c(=O)n3n2)cc1	i	nt	nt	nt	nt
CC(C)c1ccc(CNc2nnnn2C)cc1	i	i	i	i	i
Cc1ccccc1CN1C(=O)c2ccccc2S(=O)c2ccc(C(=O)NCCCN3CCOCC3)cc21 (configuration not stated)	i	1.5µM	i	i	?
O=C(O)c1ccc(CNS(=O)(=O)c2ccc3ccccc3c2)cc1	i	i	i	54.7	i
CCc1ccc2oc(-c3ccc(NC(C)=O)cc3)nc2c1	i	i	60.8	145.0	i
COc1ccc(-c2nnc(N(C)C(=O)C3CCOC3)s2)cc1 (configuration not stated)	i	nt	nt	nt	nt
Cc1ccc(-n2c(C)cc(C)c(C#N)c2=O)cc1	i	i	i	i	i
COc1cccc(NC(=O)CN(C)C(=O)c2ccc(-c3ccc(Cl)cc3)o2)c1	?	5.9µM	nt	nt	1.7µM
COc1ccc2c(c1)c1c(c(=O)n(Cc3ccccc3)c(=O)n1Cc1cccc(Cl)c1)n2C	i	nt	nt	nt	nt
CCOc1ccc(NC(=S)N(CCc2c(C)[nH]c3ccc(C)cc23)Cc2cccnc2)cc1	?	3.7µM	i	i	?
S=C(NCCNCc1ccccc1)NC1CCCCC1	nt	4.7µM	i	i	?
CCOC(=O)/C=c1\s/c(=C\c2ccccc2C)c(=O)n1CC(=O)NCc1ccc2c(c1)OCO2	i	?	i	i	?
COc1ccccc1-c1cc(C(=O)N/N=C/c2ccc(C)s2)c2ccccc2n1	i	1.47µM	i	i	nt
COc1ccccc1/C=C/C=N/n1c(-c2ccccn2)n[nH]c1=S	i	i	34	64	i
O=C1CCCN1c1ccc(S(=O)(=O)NCCc2ccc(Cl)cc2)cc1	i	nt	i	i	i
CCN1C(=O)C(=O)c2cc(C)ccc21	i	nt	nt	nt	nt
C[C@H](CO)N1C[C@H](C)[C@H](CN(C)S(=O)(=O)c2cccs2)Oc2ccc(NC(=O)Nc3ccc4c(c3)OCO4)cc2CC1=O	-69	nt	nt	nt	nt
Cc1ccc(N=Cc2cc(Cl)cc(Cl)c2O)nc1	i	?	i	i	?
N#Cc1nc(-c2ccc(Cl)cc2)oc1NCCc1ccccn1	i	?	12	35	i
COc1cccc(Nc2nc(N)nc(CCl)n2)c1	-80	?	57	146	?
Cc1ccn2cc(CC(=O)O)nc2c1	i	i	i	i	i
Cc1c2cnn(CC(=O)NCc3ccc(F)cc3)c(=O)c2c(C)n1Cc1ccccc1Cl	i	nt	nt	nt	nt
SMILES	HCMV antiviral	Pf growth 96h	Cycloheximide cs	Shiga inhibitor	Pf growth 48h
COc1ccc2[nH]c(S(=O)Cc3ncc(C)c(OC)c3C)nc2n1 (configuration not stated)	nt	8.49µM	nt	nt	9.53µM
COc1ccc2nc(-c3ccc(N(C)C)cc3)sc2c1	nt	nt	32	25	nt
Cc1cccc(-c2sc(Nc3ccccc3)n[n+]2-c2ccc(F)cc2)c1	i	?	i	i	i
O=C1NC[C@@H](CCCCN2CCN(CCc3ccccc3)C(=O)C2=O)N(CCC2CCCCC2)C1=O	i	nt	nt	nt	nt
Cc1ccccc1CN1C(=O)c2ccccc2S(=O)c2ccc(C(=O)N3CCOCC3)cc21 (configuration not stated)	i	nt	nt	nt	nt
CCC1CCCCN1CCCNC(=O)c1ccc2c(c1)N(Cc1c(F)cccc1Cl)C(=O)CS2 (configuration not stated)	?	?	i	i	13.1µM
Nc1nc(CSC(=S)N2CCCCC2)nc(Nc2ccccc2)n1	i	i	40	87	i
Cc1cccc(NC(=O)CCc2ccccc2)c1	i	i	54.4	i	i
CC(OC(=O)c1ccc([N+](=O)[O-])s1)C(=O)NC1CCCCC1C (configuration not stated)	i	?	nt	nt	13.1µM
O=C(CSc1nnc(-c2ccccc2)o1)N1CCCc2ccccc21	i	nt	nt	nt	nt
CC(C)CN1CCC(=O)N([C@H](CSc2ccc(Br)cc2)Cc2ccccc2)CC1	i	?	i	i	?
CSc1ccc(-c2cccc([N+](=O)[O-])c2)nn1	i	i	27	79	i
CCOc1ccc2c(c1)C(=NNC(=O)c1ccncc1)c1cc(OCC)ccc1-2	-95	2.1µM	i	i	9.3µM
